# Reference: PubChem BioAssay (NCATS)
# Inconclusive results are not listed. Entries that show only a call come without a potency. Calls of active or inactive are those of the source. The call rests on the fitted dose curve; in most records, active means well fitted curve in the direction sought with a large enough effect; inconclusive means small, poorly fitted or top-dose-only effect, or another doubt; inactive means no such curve, though single readings can be large; an effect the other way counts as inactive or inconclusive.
# How the values were obtained:
# [1] = qHTS to identify inhibitors of the type 1 interferon - major histocompatibility complex class I in skeletal muscle: primary screen against the NCATS Mechanism Interrogation Plate v5.0 (MIPE) Libary (AID 1347411); further: nearly all actives have a fitted effect of over 65% in size; further: potency means the concentration at half of the fitted maximal effect
# Summary of the method: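 Seed engineered human myoblasts (HLA-B HiBit) in medium without dexamethasone containing 4 ng/ml IFN-beta; after 1 hr add compound titrations (top 46 uM final). Incubate 24 hrs at 37 C, lyse 10 min with HiBiT reagent, read luminescence.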
# [2] = qHTS to identify inhibitors of the type 1 interferon - major histocompatibility complex class I in skeletal muscle: primary screen against the NCATS Pharmaceutical Collection (AID 1347407);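 further: luminescence of HiBiT knocked into endogenous HLA-B as interferon-induced MHC class I level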
# Summary of the method: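 Compounds […] were added to CRISPR-engineered HLA-B-HiBiT C25cl48 human myoblasts with 4.0 ng/ml IFN-beta. After 24 hrs at 37 C, cells were lysed and HiBiT luminescence measured.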
# [3] = biological target: Protein phosphatase 1D (Homo sapiens) (UniProt O15297); experiment: RapidFire Mass Spectrometry qHTS Assay for Modulators of WT P53-Induced Phosphatase 1 (WIP1) (AID 1347424); further: series mostly up to about 63 µM
# Protein phosphatase 1D (Homo sapiens), sequence (O15297 whole entry, looked up): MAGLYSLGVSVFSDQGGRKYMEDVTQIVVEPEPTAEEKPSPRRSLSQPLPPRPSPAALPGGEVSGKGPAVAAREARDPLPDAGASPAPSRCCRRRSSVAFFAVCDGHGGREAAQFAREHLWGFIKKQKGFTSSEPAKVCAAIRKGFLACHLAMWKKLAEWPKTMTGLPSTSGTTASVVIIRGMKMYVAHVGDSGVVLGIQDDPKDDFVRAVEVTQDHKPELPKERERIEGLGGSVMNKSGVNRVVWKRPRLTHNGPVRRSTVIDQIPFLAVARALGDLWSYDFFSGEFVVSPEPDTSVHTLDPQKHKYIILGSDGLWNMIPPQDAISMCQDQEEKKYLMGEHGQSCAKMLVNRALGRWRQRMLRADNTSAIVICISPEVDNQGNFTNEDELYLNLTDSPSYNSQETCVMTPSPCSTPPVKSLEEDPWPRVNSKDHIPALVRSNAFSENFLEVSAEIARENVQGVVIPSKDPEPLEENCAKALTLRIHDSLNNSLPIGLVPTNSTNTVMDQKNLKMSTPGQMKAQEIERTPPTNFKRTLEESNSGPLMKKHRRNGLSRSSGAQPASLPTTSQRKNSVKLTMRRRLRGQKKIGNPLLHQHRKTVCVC
# Summary of the method: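 RapidFire MS readout of dephosphorylated VEPPL-S-QETFS product, with 1 uM isotope-labelled peptide standard. Reaction: 10 nM WIP1, 2 uM phosphopeptide substrate, 5 min, room temperature, after 1 h compound preincubation; stopped with 0.5% formic acid.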
# [4] = biological target: Protein phosphatase 1D (Homo sapiens) (UniProt O15297); experiment: Rhodamine-PBP qHTS Assay for Modulators of WT P53-Induced Phosphatase 1 (WIP1) (AID 1347425)
# Summary of the method: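 WIP1 (5 nM final) was preincubated with compound for 1 hour at room temperature. It then dephosphorylated 10 uM VEPPL-pS-QETFS peptide in Tris-HCl pH 7.5 with 30 mM MgCl2. Released Pi was detected by 10 uM Rh-PBP fluorescence (ex 525/em 598 nm) read at 1-min intervals for 11 min, as delta f1 - f0.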
# [5] = Inflammasome Signaling qHTS Counterscreen: IL-1-beta AlphaLISA counterscreen against the NCATS CANVASS Library (AID 1347381);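 further: cell-free check with purified IL-1β in medium and no THP-1 cells; series mostly up to about 57 µM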
# Summary of the method: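 Purified IL-1-beta (4 pg/well) + compound, 11-pt conc. series; acceptor beads 6 ug/mL + biotin-Ab 0.6 nM final, 1 h RT; SA-donor 24 ug/ml final, 30 min dark RT; read ex 680/em 615.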
# [6] = Cytotoxicity qHTS for assessment of Hepg2 cells membrane integrity screened against the NCATS CANVASS Library (AID 1347387)
# Summary of the method: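 Cells were seeded at 2000 per well and left overnight to attach. Compounds were pin-transferred to give 0.59 nM - 46 uM in an 11-point series and incubated 5 hr at 37C. CytoTox-ONE reagent was added and, after 10 min at room temperature, fluorescence (ex 560, em 590 nm) was read.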
# [7] = qHTS for Activators of p53 Stress Response Pathway screened against the NCATS CANVASS Library (AID 1347388)
# Summary of the method: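 p53RE-bla HCT-116 cells (4000/well) were pre-incubated for 5 h, then treated with compound (11 points) for 16 h at 37C. After 2 h with CCF4, the 460/530 nm ratio gave reporter activation; CellTiter-Glo measured viability.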
# [8] = Secretion counterscreen for inhibitors of the SERCaMP assay screened against the NCATS CANVASS Library (AID 1347390);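 further: light from luciferase secreted into medium read as a measure of general secretion; series mostly up to about 77 µM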
# Summary of the method: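 Counterscreen for secretory-pathway interference: after 4 h attachment, SH-SY5Y-GLuc cells were exposed 20 hours to compounds (final 0.001 - 77 uM), then coelenterazine added and GLuc luminescence recorded; Brefeldin A served as control.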
# [9] = qHTS for activators of Nrf2/ARE signaling pathway screened against the NCATS CANVASS Library (AID 1347391); further: nearly all actives have a fitted effect of over 60% in size
# Summary of the method: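 Beta-lactamase reporter signal, read as 460 and 530 nm emission under 405 nm excitation after 2 h CCF4 loading, reflected ARE activation in HepG2 cells treated 16 h with an 11-point series.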
# [10] = qHTS for activators of dead-cell proteases activity screened against the NCATS CANVASS Library (AID 1347392);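 further: luminescence from protease leaking out of membrane-damaged cells cleaving impermeant substrate; rising signal means more cytotoxicity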
# Summary of the method: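 HepG2, 2000 cells/well, 18 h attach; cpd 11-pt, 5 h 37C 5% CO2; CytoTox-Glo (AAF-aminoluciferin) 15 min RT; luminescence read.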
# [11] = qHTS for inhibitors of ER calcium dysfunction: SERCaMP assay screened against the NCATS CANVASS Library (AID 1347393);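 further: series mostly up to about 77 µM; lower secreted reporter signal means inhibitor of ER calcium depletion; nearly all actives have a fitted effect of over 40% in size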
# Summary of the method: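 SH-SY5Y GLuc-SERCaMP, 1000 cells/well, 4 h attach; cpd 16 h, 37C/5% CO2; thapsigargin (added as 6x 600 nM) 4 h; coelenterazine; luminescence. Reduced reporter release = ER Ca stabilization.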
# [12] = Vero-766 cells viability qHTS against the NCATS CANVASS Library: Counterscreen for Zika virus inhibition assay (AID 1347394); further: series mostly up to about 46 µM; nearly all actives have a fitted effect of over 60% in size
# Summary of the method: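 CellTiter Glo luminescence measured cytotoxicity after 72 h at 37C in uninfected Vero 766 cells, plated at 1000 cells/well. Compounds were applied in an 11-point series. Wells without cells defined 100% inhibition.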
# [13] = qHTS for inhibitors of Wild type Zika virus screened against the NCATS CANVASS Library (AID 1347396);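 further: ATP luminescence of surviving cells so rescue from viral cell killing; series mostly up to about 46 µM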
# Summary of the method: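 Vero 766 (African green monkey) cells, 1000 per well, attached overnight, then compounds were added in an 11-point series before wild-type Zika virus infection. After 72 h at 37C, cell viability was read as CellTiter Glo luminescence.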
# [14] = Viability qHTS for inhibitors of the SERCaMP assay screened against the NCATS CANVASS Library (AID 1347400); further: series mostly up to about 92 µM; nearly all actives have a fitted effect of over 70% in size
# Summary of the method: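 Seed SH-SY5Y-GLuc SERCaMP MJH297 cells at 1000 per well, incubate 4 h, add compounds across an 11-point range, incubate 48 h at 37C, then add CellTiter-Glo and read luminescence.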
# [15] = Redox Reaction Profiling qHTS: Assay Interference Panel against the NCATS CANVASS Library (AID 1347401)
# Summary of the method: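 Fluorescence read-out (525 nm excitation, 598 nm emission) at time zero and after 15 min in the dark tracked resorufin formation. Mix: 5 uM resazurin, 200 uM DTT, HEPES pH 7.3 buffer with NaCl.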
smiles,measurement,setting,value
O=C(NC[C@H](O)CN1CCc2ccccc2C1)c1cc(NC2COC2)ncn1,Potency,[1],inactive
NS(=O)(=O)NCCNc1nonc1C(=Nc1ccc(F)c(Br)c1)NO,Potency,[1],inactive
Cc1nnc(C(C)C)n1C1CC2CCC(C1)N2CC[C@H](NC(=O)C1CCC(F)(F)CC1)c1ccccc1 (stereo partly specified),Potency,[1],inactive
OCc1ccccc1O[C@@H]1O[C@H](CO)[C@@H](O)[C@H](O)[C@H]1O,Potency,[1],inactive
CCOC(=O)[C@H]1O[C@@H]1C(=O)N[C@@H](CC(C)C)C(=O)NCCC(C)C,Potency,[1],inactive
O=C(O)C[C@H](O)C[C@H](O)/C=C/c1c(C2CC2)nc2ccccc2c1-c1ccc(F)cc1,Potency,[1],inactive
CC(=O)OC(C)OC(=O)C(C)c1ccc(-c2ccccc2)c(F)c1 (stereo unspecified),outcome,[2],inactive
same,outcome,[3],inactive
same,outcome,[4],inactive
C=C1CC[C@@H]2[C@](C)(CO)[C@H](O)CC[C@@]2(C)[C@@H]1C/C=C1/C(=O)OC[C@H]1O,Potency,[1],11.7 µM (active)
O=C(C1CC1)N1CC[C@@H](Cc2n[nH]c(=O)n2-c2ccc(-c3ccc4occc4c3)cc2)C1,Potency,[1],inactive
CC1=C2C(=O)O[C@@H](c3ccoc3)[C@]2(C)CCC1,outcome,[5],inactive
same,outcome,[6],inactive
same,outcome,[7],inactive
same,outcome,[8],inactive
same,outcome,[9],inactive
same,outcome,[10],inactive
same,outcome,[11],inactive
same,outcome,[12],inactive
same,outcome,[13],inactive
same,outcome,[14],inactive
same,outcome,[15],inactive
O=C(O)c1ccc(CCCc2ccc(OCCc3ccc(F)cc3)cc2)o1,Potency,[1],inactive
CCOC(=O)c1ccnc(CNCC(=O)N(CC)CCN(C)C)c1,Potency,[1],inactive
C[C@H](CCC(=O)O)[C@H]1CC[C@H]2[C@@H]3[C@H](O)C[C@@H]4C[C@H](O)CC[C@]4(C)[C@H]3CC[C@]12C,Potency,[1],inactive
CC(=O)c1cnc2ccc(-c3cc(Cl)c(O)c(Cl)c3)nc2c1NC1CCC(CN(C)C)CC1 (stereo unspecified),Potency,[1],0.151 µM (active)
